From PubChem BioAssay (NCATS)
Values joined by “and” are separate entries in the source; they are usually repeats but may differ in a detail not shown here. Equal entries are not always repeated. Inconclusive results are not listed. Active and inactive are the calls of the source. Unless noted, calls follow the shape of the full dose curve.

What was measured:
[1] = AP1 Signaling Pathway (AID 357; active = well fitted curve in either direction with a large enough effect, not every such curve was filed as active;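 also: ME-180 reporter cells stimulated with EGF at its EC50 level; % is scaled to controls: 0 for no effect and ±100 for the full control effect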)
How it was run: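 Read-out was the 460nm/530nm emission ratio (excitation 405nm) after CCF4 loading for 2.5 hours at room temperature. Cells carried an AP-1-driven beta-lactamase reporter, were stimulated with EC50 EGF plus compound for 5 hours, and AC50 values came from titrations.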

[2] = biological target: Cytochrome P450 1A2 (Homo sapiens) (UniProt P05177); experiment: p450-cyp1a2 (AID 410); also: potency is read from the fitted curve at half-maximal effect;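 as to activity change, negative = inhibition: -100% = full effect of reference inhibitor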
Chain of Cytochrome P450 1A2 (Homo sapiens) (P05177 whole entry, looked up): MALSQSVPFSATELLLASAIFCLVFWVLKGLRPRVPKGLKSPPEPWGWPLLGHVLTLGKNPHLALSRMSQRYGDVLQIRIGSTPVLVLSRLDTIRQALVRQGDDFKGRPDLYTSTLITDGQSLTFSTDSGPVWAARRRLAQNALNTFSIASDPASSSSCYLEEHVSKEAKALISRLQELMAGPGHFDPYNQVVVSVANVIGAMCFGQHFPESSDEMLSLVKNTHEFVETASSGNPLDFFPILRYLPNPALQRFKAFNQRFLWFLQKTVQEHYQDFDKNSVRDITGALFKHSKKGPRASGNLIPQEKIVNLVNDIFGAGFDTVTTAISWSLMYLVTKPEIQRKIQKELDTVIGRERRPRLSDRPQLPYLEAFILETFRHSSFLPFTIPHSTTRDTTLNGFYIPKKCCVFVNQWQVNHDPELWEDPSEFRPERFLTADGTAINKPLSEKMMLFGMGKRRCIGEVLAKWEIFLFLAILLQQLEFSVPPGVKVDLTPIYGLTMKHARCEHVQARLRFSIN
How it was run: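 Luminescent readout of luciferin formed from Luciferin-ME by human CYP1A2; data normalized against complete inhibition by 57 uM furafylline. Enzyme 20nM, substrate 100uM at Km, 100mM KPO4 buffer, 60 min reaction at room temperature.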

[3] = NFAT Signaling Pathway (AID 444; active = well fitted curve in either direction with a large enough effect, not every such curve was filed as active;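 also: carbachol stimulus at about its EC50 of 1 µM final; % is scaled to controls: 0 for no effect and ±100 for the full control effect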); conditions: Jurkat NFAT-bla M1, carbachol, beta-lactamase ratio, 5 h
How it was run: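 Jurkat cells carrying an NFAT-driven β-lactamase reporter and co-transfected muscarinic M1 receptor were treated with compound plus carbachol (1 uM final, an EC50 level) for 5 h at 37 °C. CCF4 loading followed for 1 h at RT; 460/530 nm ratio gave %activity.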

[4] = biological target: Lysosomal acid glucosylceramidase (Homo sapiens) (UniProt P04062); experiment: Glucocerebrosidase-p2 (AID 348; in the data active = potency below about 10 µM; also: potency is read from the fitted curve at half-maximal effect); conditions: purified GBA, blue fluorogenic substrate, 40 min
Chain of Lysosomal acid glucosylceramidase (Homo sapiens) (P04062 whole entry, looked up): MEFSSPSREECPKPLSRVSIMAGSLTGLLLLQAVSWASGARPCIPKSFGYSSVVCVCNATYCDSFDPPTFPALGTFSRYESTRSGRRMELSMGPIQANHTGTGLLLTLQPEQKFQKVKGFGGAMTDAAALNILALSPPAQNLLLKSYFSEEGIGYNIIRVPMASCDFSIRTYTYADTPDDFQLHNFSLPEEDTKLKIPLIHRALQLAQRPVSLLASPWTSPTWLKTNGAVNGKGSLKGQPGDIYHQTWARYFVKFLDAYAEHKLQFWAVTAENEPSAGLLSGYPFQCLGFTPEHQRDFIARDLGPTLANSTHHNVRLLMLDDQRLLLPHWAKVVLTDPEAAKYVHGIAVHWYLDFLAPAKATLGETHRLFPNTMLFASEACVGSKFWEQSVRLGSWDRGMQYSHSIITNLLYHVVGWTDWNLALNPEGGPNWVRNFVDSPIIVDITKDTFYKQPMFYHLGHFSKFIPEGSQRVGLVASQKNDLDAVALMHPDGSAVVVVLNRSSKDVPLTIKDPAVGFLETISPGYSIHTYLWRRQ
How it was run: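 Compounds titrated from 0.6 nM upwards against 0.2 nM enzyme in pH 5.9 citric acid/KH2PO4, taurocholate, tween-20; blue fluorogenic substrate 80 uM, 40 min room temperature, stopped and read Ex 365/Em 440 for AC50.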

[5] = Cell Viability - BJ (AID 421); conditions: BJ fibroblast viability, qHTS;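 also: potency is read from the fitted curve at half-maximal effect; cells exposed to compound for 40 hours at 37 °C before readout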
How it was run: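 Luminescent ATP signal (CellTiter-Glo, 20 min at room temperature) served as the read-out of viable BJ cells after 40 hours of compound treatment. Responses were scaled between DMSO and 100 uM tamoxifen, and AC50 values were obtained by Hill modeling.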

[6] = Cell Viability - Hek293 (AID 427;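 active = compounds whose dose-response curve shows a full or clear partial loss of cell viability, called from curve shape rather than a numeric limit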;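 also: potency is read from the fitted curve at half-maximal effect; cells exposed to compound for 40 hours at 37 °C before reading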); conditions: qHTS
How it was run: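 Luminescent ATP read-out (CellTiter-Glo, 20 min RT) after 40 hr compound exposure at 37 °C in complete medium. Signal normalized to DMSO (basal) and 100 uM tamoxifen (100% inhibition); concentration-response fitted with the standard Hill equation to give AC50.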

[7] = Cell Viability - HepG2 (AID 433); conditions: qHTS;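 also: potency is read from the fitted curve at half-maximal effect; potency for ATP loss meaning cytotoxicity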
How it was run: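 ATP luminescence (CellTiter-Glo) after 40 h compound exposure, 37 °C, HepG2, 1500 cells/well, complete medium. Normalized: DMSO = basal, 100 uM tamoxifen = 100% inhibition. AC50 via standard Hill equation.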

[8] = Cell Viability - MRC5 (AID 434); conditions: MRC5 lung fibroblast viability, qHTS;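 also: potency is read from the fitted curve at half-maximal effect; cells exposed to compound for 40 hours at 37 °C; potency reflects cytotoxicity seen as loss of intracellular ATP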
How it was run: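 MRC5 normal human lung fibroblasts (1500/well) were treated with compounds for 40 hr at 37 °C in complete medium, and viable cells were measured as intracellular ATP by CellTiter-Glo luminescence. AC50 came from Hill fits, normalized to DMSO and 100 uM tamoxifen.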

[9] = Cell Viability - SK-N-SH (AID 435); conditions: SK-N-SH neuroblastoma cell viability qHTS; also: potency is read from the fitted curve at half-maximal effect
How it was run: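 CellTiter-Glo ATP luminescence, 20 min RT read; cells pre-plated 5 hr, compound 40 hr at 37 °C, 1500 cells/well, complete medium. Normalized DMSO = 0, 100 uM tamoxifen = 100% inhibition; Hill-fit AC50.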

[10] = Cell Viability - Jurkat (AID 426;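 active = dose-dependent loss of cell ATP signal giving a full or clear fitted curve, ranked by lower potency value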;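 also: potency is read from the fitted curve at half-maximal effect; cells exposed to compound for 40 hours at 37 °C before ATP read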); conditions: qHTS
How it was run: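 qHTS, 1536-well; Jurkat E6-1, 5000 cells/well, complete medium; cpd 40 hr, 37 °C; CellTiter-Glo 20 min RT; luminescence. AC50 by Hill fit.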

[11] = at 38 µM (top of the series) unless noted

Q: Which outcome [1] does the source give for CCCN(CCC)C1Cc2cc(OC)c(OC)cc2C1 here?
A: inactive

Q: And the Potency [2]?
A: inactive

Q: Which outcome [1] does the source give for COc1ccc2[nH]c3c(c2c1)CCNC3 here?
A: inactive

Q: And the Potency [2]?
A: 3.16 µM (active)

Q: And the activity change, negative = inhibition [3, 11]?
A: 4.34% (inactive)

Q: With Cc1sc2ccccc2c1CC1=NCCN1 as the compound, how does the outcome [1] read?
A: inactive

Q: What about the Potency [2] of the same compound?
A: 2.51 µM (active)

Q: What about the activity change, negative = inhibition [3, 11] of the same compound?
A: -16.3% (inactive)

Q: Which outcome [1] does the source give for CN1[C@@H]2CC[C@H]1CC(OC(=O)C1C=Nc3ccccc31)C2 (some centres undefined) here?
A: inactive

Q: Which Potency [4] does the source give for CC(C)(C)c1cc(O)ccc1O here?
A: > 11.4 µM (inactive)

Q: And the activity change, negative = inhibition [1]?
A: 7.46% [at 7.69 µM] (inactive)

Q: And the activity change, negative = inhibition [2]?
A: -8.4% [at 11.4 µM] (inactive)

Q: What about the Potency [5] of the same compound?
A: > 92 µM (inactive)

Q: And the Potency [6]?
A: > 92 µM (inactive)

Q: And the Potency [7]?
A: > 92 µM (inactive)

Q: What about the Potency [8] of the same compound?
A: > 92 µM (inactive)

Q: What about the Potency [9] of the same compound?
A: > 92 µM (inactive)

Q: And the activity change, negative = inhibition [3, 11]?
A: -2.58% [at 7.69 µM] (inactive)

Q: With N#CCCN as the compound, how does the outcome [1] read?
A: inactive

Q: And the Potency [2]?
A: inactive

Q: And the activity change, negative = inhibition [3, 11]?
A: 7.43% (inactive)

Q: With C[C@@H]1[C@@H]2Cc3ccc(O)cc3[C@@]1(C)CCN2CC1CC1 as the compound, how does the outcome [1] read?
A: inactive

Q: What about the Potency [2] of the same compound?
A: inactive

Q: Which outcome [1] does the source give for CN1CCc2cccc(Cl)c2CC1 here?
A: inactive

Q: What about the Potency [2] of the same compound?
A: inactive

Q: And the activity change, negative = inhibition [3, 11]?
A: 3.59% (inactive)

Q: With COc1ccc(OC)c(C(O)C(C)N)c1 (centres undefined) as the compound, how does the outcome [1] read?
A: inactive

Q: Which outcome [1] does the source give for O=C1C=CC(=O)C=C1 here?
A: inactive

Q: And the Potency [2]?
A: inactive

Q: What about the Potency [5] of the same compound?
A: > 92 µM (inactive)

Q: What about the Potency [10] of the same compound?
A: 31.4 µM (active)

Q: And the Potency [6]?
A: > 92 µM (inactive)

Q: And the Potency [7]?
A: > 92 µM (inactive)

Q: And the Potency [8]?
A: > 92 µM (inactive)

Q: And the Potency [9]?
A: > 92 µM (inactive)

Q: What about the activity change, negative = inhibition [3, 11] of the same compound?
A: -3.4% (inactive)

Q: Which outcome [1] does the source give for COc1ccc2[nH]cc(CCN)c2c1 here?
A: inactive

Q: What about the Potency [2] of the same compound?
A: 1.58 µM (active)

Q: And the activity change, negative = inhibition [3, 11]?
A: -0.77% (inactive)

Q: Which results are given for C[N+]1(C)CCN(c2ccccc2)CC1?
A: outcome [1]: inactive; Potency [2]: inactive

Q: For CCCCCCC(C)(C)c1ccc([C@@H]2C[C@H](O)CC[C@H]2CCCO)c(O)c1, which outcome [1] is on record?
A: inactive

Q: Which outcome [1] does the source give for CC(=O)NBr here?
A: inactive

Q: And the Potency [2]?
A: inactive

Q: What about the activity change, negative = inhibition [3, 11] of the same compound?
A: -0.158% (inactive)

Q: What does the source list for CCCn1c(C)c(C(=O)c2ccc3ccccc3c2)c2ccccc21?
A: outcome [1]: inactive; Potency [2]: 6.31 µM (active)

Q: What does the source list for CCCN(CCC)[C@H]1CCc2c(F)ccc(O)c2C1?
A: outcome [1]: inactive; Potency [2]: 12.6 µM (active) and 25.1 µM (active)

Q: With C[C@@H](Cc1ccccc1)NCCC(c1ccccc1)c1ccccc1 as the compound, how does the outcome [1] read?
A: inactive

Q: Which outcome [1] does the source give for O=c1c2ccccc2[se]n1-c1ccccc1 here?
A: inactive

Q: And the Potency [2]?
A: 3.98 µM (active) and 794 nM (active)

Q: With c1cc2c(c(NC3=NCCN3)c1)CCCC2 as the compound, how does the Potency [4] read?
A: > 11.4 µM (inactive)

Q: And the activity change, negative = inhibition [1]?
A: 7.07% [at 7.69 µM] (inactive)

Q: What about the activity change, negative = inhibition [2] of the same compound?
A: -17.1% [at 11.4 µM] (inactive)

Q: What about the activity change, negative = inhibition [3, 11] of the same compound?
A: -5.58% [at 7.69 µM] (inactive)

Q: With O=P(O)(O)C(Cl)(Cl)P(=O)(O)O as the compound, how does the outcome [1] read?
A: inactive

Q: And the Potency [2]?
A: inactive

Q: What about the activity change, negative = inhibition [3, 11] of the same compound?
A: 10.1% (inactive)

Q: With CCCN1CCc2cc(O)cc3c2[C@H]1Cc1ccc(O)c(O)c1-3 as the compound, how does the outcome [1] read?
A: inactive

Q: What about the Potency [2] of the same compound?
A: 12.6 µM (active)

Q: What does the source list for CN(N=O)c1cc(O)ccc1O?
A: outcome [1]: inactive; Potency [2]: 31.6 µM (active); activity change, negative = inhibition [3, 11]: 0.498% (inactive)

Q: With NC(=O)CI as the compound, how does the outcome [1] read?
A: inactive

Q: What about the Potency [2] of the same compound?
A: 31.6 µM (active)

Q: What about the activity change, negative = inhibition [3, 11] of the same compound?
A: 6.62% (inactive)

Q: With C[N+](C)(C)CC#CCN1CCCC1=O as the compound, how does the outcome [1] read?
A: inactive

Q: What about the Potency [2] of the same compound?
A: inactive

Q: With C[C@@H]1O[C@H](C[N+](C)(C)C)CS1 as the compound, how does the outcome [1] read?
A: inactive

Q: What about the Potency [2] of the same compound?
A: inactive

Q: With Nc1ccc(CCN2CCN(c3cccc(C(F)(F)F)c3)CC2)cc1 as the compound, how does the outcome [1] read?
A: inactive

Q: And the Potency [2]?
A: 10 µM (active)

Q: For OCc1cnc[nH]1, which outcome [1] is on record?
A: inactive

Q: And the Potency [2]?
A: inactive

Q: And the activity change, negative = inhibition [3, 11]?
A: 7.81% (inactive)

Q: With C[N+]1(C)[C@@H]2CC[C@H]1CC(OC(=O)c1c[nH]c3ccccc13)C2 (some centres undefined) as the compound, how does the outcome [1] read?
A: inactive

Q: And the Potency [2]?
A: inactive

Q: With C[C@H](N)CN1CCc2ccc(Br)cc21 as the compound, how does the outcome [1] read?
A: inactive

Q: For CCC(=O)O[C@@](Cc1ccccc1)(c1ccccc1)[C@@H](C)CN(C)C, which outcome [1] is on record?
A: inactive

Q: What about the Potency [2] of the same compound?
A: inactive

Q: And the activity change, negative = inhibition [3, 11]?
A: -25.8% [at 17.2 µM] (inactive)

Q: For O=C(O)c1cc[c]([Hg][Cl])cc1, which outcome [1] is on record?
A: inactive

Q: And the Potency [2]?
A: 3.16 µM (active)

Q: For Cc1c2ccncc2c(C)c2c1[nH]c1ccccc12, which outcome [1] is on record?
A: inactive

Q: And the Potency [2]?
A: 79.4 nM (active) and 20 nM (active)

Q: With NNC(=O)c1ccc(O)cc1 as the compound, how does the outcome [1] read?
A: inactive

Q: What about the Potency [2] of the same compound?
A: inactive

Q: And the activity change, negative = inhibition [3, 11]?
A: -6.3% (inactive)

Q: For NNC(N)=O, which Potency [5] is on record?
A: > 92 µM (inactive)

Q: What about the Potency [10] of the same compound?
A: > 92 µM (inactive)

Q: And the Potency [6]?
A: > 92 µM (inactive)

Q: And the Potency [7]?
A: > 92 µM (inactive)

Q: What about the Potency [8] of the same compound?
A: > 92 µM (inactive)

Q: What about the Potency [9] of the same compound?
A: > 92 µM (inactive)

Q: Which activity change, negative = inhibition ([3]; at 17.2 µM (top of the series)) does the source give for NC(N)=NOCC[C@H](N)C(=O)O here?
A: -0.483% (inactive)

Q: And the activity change, negative = inhibition ([3]; at 38 µM (top of the series))?
A: 17% (inactive)

Q: Which Potency [5] does the source give for O=[N+]([O-])c1ccccc1 here?
A: > 92 µM (inactive)

Q: What about the Potency [10] of the same compound?
A: > 92 µM (inactive)

Q: And the Potency [6]?
A: > 92 µM (inactive)

Q: And the Potency [7]?
A: > 92 µM (inactive)

Q: And the Potency [8]?
A: > 92 µM (inactive)

Q: And the Potency [9]?
A: > 92 µM (inactive)

Q: Which Potency [5] does the source give for COc1ccc2c(c1OC)C(=O)OC2C1c2cc3c(cc2CCN1C)OCO3 (centres undefined) here?
A: > 92 µM (inactive)

Q: What about the Potency [10] of the same compound?
A: > 92 µM (inactive)

Q: And the Potency [6]?
A: > 92 µM (inactive)

Q: What about the Potency [7] of the same compound?
A: > 92 µM (inactive)

Q: And the Potency [8]?
A: > 92 µM (inactive)

Q: And the Potency [9]?
A: > 92 µM (inactive)
